Reference: publication PMC4336329 (PLoS ONE, 2015)
About 2,200 (0.71%) of roughly 310,000 compounds showed an effect of 50% or more. The effect is printed as a negative number. The full list was thinned out, with strong results kept by preference.

biological target: human ether-à-go-go-related gene (hERG) potassium channel (human, UniProt Q12809); assay: primary screen, population patch clamp on CHO cells stably expressing hERG; higher = less effect of the substance
Sequence (Q12809 whole entry, looked up): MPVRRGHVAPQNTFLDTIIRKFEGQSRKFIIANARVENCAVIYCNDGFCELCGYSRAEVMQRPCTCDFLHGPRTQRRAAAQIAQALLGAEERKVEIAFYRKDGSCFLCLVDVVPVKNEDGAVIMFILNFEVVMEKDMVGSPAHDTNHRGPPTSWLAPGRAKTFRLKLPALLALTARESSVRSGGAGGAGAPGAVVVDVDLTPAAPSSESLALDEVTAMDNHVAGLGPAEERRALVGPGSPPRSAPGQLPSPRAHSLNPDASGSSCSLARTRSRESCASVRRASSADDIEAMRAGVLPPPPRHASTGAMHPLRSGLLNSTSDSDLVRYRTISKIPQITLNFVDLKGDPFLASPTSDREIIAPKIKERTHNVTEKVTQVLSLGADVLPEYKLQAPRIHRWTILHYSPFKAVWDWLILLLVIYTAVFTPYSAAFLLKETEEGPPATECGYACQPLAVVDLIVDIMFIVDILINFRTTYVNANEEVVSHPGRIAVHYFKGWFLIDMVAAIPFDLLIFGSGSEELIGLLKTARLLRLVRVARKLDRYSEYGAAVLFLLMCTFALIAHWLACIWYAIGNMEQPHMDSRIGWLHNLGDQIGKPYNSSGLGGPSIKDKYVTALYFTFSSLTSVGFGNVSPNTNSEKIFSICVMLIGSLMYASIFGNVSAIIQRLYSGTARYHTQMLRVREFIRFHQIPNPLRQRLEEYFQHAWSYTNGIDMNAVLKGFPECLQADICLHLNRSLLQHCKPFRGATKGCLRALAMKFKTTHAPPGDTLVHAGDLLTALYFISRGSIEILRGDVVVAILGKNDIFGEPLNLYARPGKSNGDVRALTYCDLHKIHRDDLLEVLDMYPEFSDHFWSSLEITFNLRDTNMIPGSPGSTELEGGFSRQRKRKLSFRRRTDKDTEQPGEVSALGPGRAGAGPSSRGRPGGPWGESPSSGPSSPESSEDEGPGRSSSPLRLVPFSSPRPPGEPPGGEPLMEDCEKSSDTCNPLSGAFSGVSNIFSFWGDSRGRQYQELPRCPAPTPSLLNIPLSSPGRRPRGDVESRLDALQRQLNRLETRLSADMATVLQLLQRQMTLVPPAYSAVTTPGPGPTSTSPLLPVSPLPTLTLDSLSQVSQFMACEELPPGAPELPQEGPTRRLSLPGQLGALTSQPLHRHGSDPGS

Row | SMILES | hERG current change (%, negative = inhibition) at 1uM [%]
1 | Cc1ccc2nc(SCC(=O)N/N=C/c3ccco3)cc(C)c2c1 | 9.47
2 | CCOc1ccccc1NC(=O)CSc1nnc(-c2ccco2)o1 | 8.2
3 | Cn1c(CN2CCCC2)nc2cc(NS(=O)(=O)c3ccc(Cl)cc3)ccc21 | -31
4 | CCOC(=O)/C=C/C(=O)Nc1ccc(S(=O)(=O)Nc2cc(C)on2)cc1 | 10.3
5 | CC(C)CNS(=O)(=O)c1ccc(CCC(=O)N2CCN(c3ccccc3)CC2)cc1 | -61.5
6 | CSc1ccc(C(=O)C2CCCN(Cc3cccc4nccnc34)C2)cc1 (stereo not shown) | -82
7 | CC[C@]12CCCN3CCc4c(n(c5ccccc45)C(=O)C1)C32 (stereo partly shown) | -50.5
8 | NC(=O)CCCn1c(C(=O)c2ccc(Cl)cc2)c2ccc(C(F)(F)F)cc2[n+]1[O-] | -80.1
9 | COc1cccc2cc(C(=O)C3=C(O)C(=O)N(Cc4ccco4)C3c3cccnc3)oc12 (stereo not shown) | -5.76
10 | CCCCNC(=O)C1CCCN1C(=O)Nc1ccccc1 (stereo not shown) | 0.208
11 | Cc1ccc(-n2ncc3c2CC(C)(C)CC3NC(=O)c2cc[n+]([O-])cc2)cc1 (stereo not shown) | -62.7
12 | Cc1ccc(Cc2cc(C)n[nH]c2=O)cc1 | 27.1
13 | CCOc1ccc(CN2CCN(CCCn3cccn3)CC2CCO)cc1 (stereo not shown) | -83
14 | CCn1cc(CN(C)C(=O)/C=C/c2ccc([N+](=O)[O-])cc2)c(C)n1 | -35.3
15 | O=C(COC(=O)CN1C(=O)c2ccccc2C1=O)Nc1cccc(F)c1 | 5.95
16 | O=C1N(Cc2cccnc2)C[C@@H]2C[C@@H](c3cccc(OCc4ccccc4)c3)N3CCC[C@@]123 | -17.8
17 | O=C(CCS(=O)(=O)c1ccc(Br)cc1)Nc1ccccn1 | 15.2
18 | O=C(CN1CCOCC1)Nc1ccc(Br)cc1C(=O)c1ccccc1 | -3.67
19 | CCOC(=O)C1(CCOc2ccccc2)CCN(Cc2cccc(F)c2)CC1 | -7.5
20 | O=C(Cn1cnc2cc([N+](=O)[O-])ccc2c1=O)Nc1ccccc1Cl | 6.18
21 | CC(OC(=O)CCC(=O)c1cccs1)C(=O)NC1CCCCC1C (stereo not shown) | 0.622
22 | CCCCNC(=O)CN(c1ccc(Cl)c(Cl)c1)S(C)(=O)=O | 7.06
23 | CC/C(=C\c1oc2cc3ccccc3cc2[n+]1CC)Nc1ccccc1.[I-] | -83.7
24 | O=C(CSc1nc2ccccc2c(=O)n1Cc1ccco1)NCc1ccco1 | -40.8
25 | OC1(c2ccc(Cl)cc2)CCN(Cc2cn[nH]c2-c2ccc(F)cc2)CC1 | -27.2
26 | COC(=O)CN1C(=O)Nc2ccc(Br)cc2C1c1ccccc1Cl (stereo not shown) | -8.8
27 | CN(C)c1ccc(CNS(=O)(=O)c2csc(C(N)=O)c2)cc1 | 13
28 | O=S(=O)(Nc1ccc(Cl)cn1)c1ccc(Cl)cc1 | 16.8

Row | SMILES | hERG current change (%, negative = inhibition) at 1uM [%]
29 | Cc1ccc(C(=O)Nc2cnc3ccccc3c2)cc1 | 6.66
30 | CCOC(=O)C1(Cc2cccc(OC)c2)CCN(Cc2ccccc2OC)CC1 | -18.5
31 | CCOc1cc(/C=N\NC(=O)C2C(=O)NCC2c2ccccc2)ccc1OC (stereo not shown) | 10
32 | COc1ccc(-c2cc(C(=O)NCCc3ccc(S(N)(=O)=O)cc3)c3ccccc3n2)cc1 | 11.6
33 | COc1ccc(CNS(=O)(=O)c2ccc3c(c2)CC(C)N3C(=O)C2CC2)cc1 (stereo not shown) | 15.1
34 | Cc1cccc2cc(CN(Cc3ccc(F)cc3)C(=O)C(F)(F)F)c3nnnn3c12 | 30.5
35 | COc1ccc(C2C(C(=O)Nc3cccnc3)=C(C)Nc3nc(-c4cccs4)nn32)cc1 (stereo not shown) | -2.21
36 | Cc1ccccc1-c1nc2ccc(Cl)cc2c(=O)n1O | 15.4
37 | C/C(=N/NC(=O)c1ccc(Br)o1)c1cccc(NC(=O)c2ccc(C)o2)c1 | -58
38 | CCOC(=O)C1(Cc2cccc(OC)c2)CCN(CC2CC=CCC2)CC1 (stereo not shown) | -50.6
39 | CCC(C)N(CCNC(=O)CC1Oc2ccc(C)cc2NC1=O)C1CCCCC1 (stereo not shown) | -58.1
40 | Cc1ccccc1C(=O)N1CCC(C(=O)Nc2ccc(C)c(S(=O)(=O)N3CCCCC3)c2)CC1 | 2.28
41 | CC(C)C(=O)Nc1ccc2c(c1)oc1ccccc12 | 11.8
42 | Cc1oc(-c2ccc(Cl)cc2)nc1CN1CCC(C(=O)NCc2ccco2)CC1 | -58.3
43 | CCOC(=O)C1=C(Cc2ccc(F)cc2)C(=O)c2ccccc2C1=O | 6.27
44 | CN(C)S(=O)(=O)N1CCC(Oc2cccc(C(=O)N3CCSCC3)c2)CC1 | 4.68
45 | CCOCCCn1c(=NC(C)=O)c(C#N)cc2c(=O)n3cccc(C)c3nc21 | -7.46
46 | COc1ccc(S(=O)(=O)N2CCC(C(=O)NCCc3ccccc3)CC2)cc1 | 9.96
47 | COc1ccc(S(=O)(=O)N2CCCCCC2)cc1C(=O)N(C)Cc1ccccc1F | 6.9
48 | CCOc1ccccc1NC(=S)N(CCCN1CCOCC1)Cc1cn(C)c2ccccc12 | 5.62
49 | COc1ccc(NS(=O)(=O)NC(=O)c2c[nH]c3ccccc23)cc1 | 9.58
50 | O=C(NCCCN1CCN(c2ccccc2F)CC1)Nc1ccc(F)cc1 | -47.6
51 | COc1cc(OC)cc(C(=O)NNC(=O)c2ccc(S(=O)(=O)N(C)c3ccccc3OC)cc2)c1 | 13.2
52 | CN(C)c1ccc(C(CNC(=O)c2ccco2)N2CCCC2)cc1 (stereo not shown) | 13.2
53 | COc1cc(CN2CCCC(C(=O)c3ccc(SC)cc3)C2)cc(Cl)c1O (stereo not shown) | -3.13
54 | COC(=O)c1sc(NC(=S)NC(=O)c2ccccc2F)nc1C | 2.7
55 | CCN(CC)CCCN(C(=O)c1ccco1)c1nc(-c2ccc(Cl)cc2)cs1.Cl | -25.5
